According to PubChem BioAssay (NCI):
About 83,000 compounds went through this panel and 20% of them were active in at least one assay; those are over-represented in the sample as a whole.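 Negative percent growth values reflect cell death: -40 means 40% of the cells present at the start died, and -100 means all died.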 Active and inactive are the calls of the source.

These compounds were tested on UACC-62 melanoma (assay: NCI-60 one-dose screen, 48 h (100 = growth as untreated, 0 = no growth, -100 = all killed)). Settings: 10 µM unless noted.
Protocol: Growth inhibition of the UACC-62 human tumor cell line is measured as a screen for anti-cancer activity. Cells are grown in 96 well plates and exposed to the test compound for 48 hours. Compounds are tested at a single concentration, which is 10^-5 M for most compounds. The reported endpoint is percent growth (GI% or GIPRCNT), where numbers from 0 - 100% represent growth inhibition, and numbers from -100% - 0 represent cell death. For example, a value of 40 represents 60% growth inhibition. A value of 0 means no net growth occurred over the course of the experiment. A value of -40 indicates 40% of cells at the beginning of the experiment died by the end of the experiment. A value of -100 means all cells are dead at the end of the experiment.
NCI-60 Human Tumor Cell Lines Screen was performed using the standard one-dose NCI protocol, which is described in more detail at https://dtp.cancer.gov/discovery_development/nci-60/default.htm.
Compounds with GIPRCNT values below 10 were considered active. Activity score was based on GIPRCNT using the following formula: […]
Score is 0 for GIPRCNT values of 100 or above, 50 for GIPRCNT values of 0, and 100 for GIPRCNT values of -100.

Row | SMILES | growth
1 | C[C@]12CCc3nc(Nc4cccc(O)c4)sc3C1=CC[C@@H]1[C@@H]2CC[C@]2(C)/C(=N\NC(N)=S)CC[C@@H]12 | 73.1% (inactive)
2 | CCCCCN1C=C/C(=C\C(=O)N(C)c2cccc3ccccc23)c2ccccc21 | 87.4% (inactive)
3 | COc1cc2c(cc1[N+](=O)[O-])-c1ccc([N+](=O)[O-])cc1/C2=N/NC(N)=S | 36.4% (inactive)
4 | Cc1ccc(/C=C/C(=O)c2ccc(N)cc2)c(C)c1 | 86.8% (inactive)
5 | COc1ccc(/C=C/C(=O)c2ccc(Nc3ncnc4ccccc34)cc2)cc1OC | 87.1% (inactive)
6 | Cc1ccccc1-c1cc(Cc2ccc(F)cc2)c(=O)[nH]n1 | 99.6% (inactive)
7 | O=C(CN1CCOCC1)Nc1ccc2ncnc(Nc3ccc(Oc4cccc(F)c4)c(Cl)c3)c2c1 | 76.7% (inactive)
8 | Nc1nc(SN=Nc2ccc(S(N)(=O)=O)cc2)c2[nH]cnc2n1 | 0.536% (active)
9 | CN1C(=O)N(C)[C@H]2NC(NN)=N[C@H]21 | 101% (inactive)
10 | COc1cc2c(cc1[N+](=O)[O-])-c1ccc([N+](=O)[O-])cc1/C2=N\O | 75.9% (inactive)
11 | Cc1cn(-c2cc(C(=O)Nc3cccc(C#Cc4cccc5[nH]nc(N)c45)c3)cc(C(F)(F)F)c2)cn1 | 12.2% (inactive)
12 | CCCc1cc2c(cc1Br)OCO2 | 101% (inactive)
13 | COc1cc2nc(-c3ccc(C(F)(F)F)cc3)cc(OCCCN3CCCCC3)c2cc1OC | -34.7% (active)
14 | COc1ccc(C(O)c2cc3c(N)c(C(=O)Nc4cccc(OC)c4)sc3nc2C)cc1 (stereo not given) | 23.6% (inactive)
15 | c1ccc(-c2nn(-c3ccccc3)[n+](-c3ccccc3-c3ccccc3)n2)cc1 | 26.4% (inactive)
16 | COc1ccccc1OCC(=O)N1CCCCCC1 | 99.4% (inactive)
17 | CCCCCCNC(=O)Oc1ccc(/C(=C(/CC)Cc2ccccc2)c2ccc(OCCN(CC)CC)cc2)cc1 | 87.6% (inactive)
18 | CS(=O)(=O)OCCN(CCOS(C)(=O)=O)c1ccc(/C=N/Nc2ccc([N+](=O)[O-])cc2[N+](=O)[O-])cc1 | 78% (inactive)
19 | CN(C)C(C(N)=O)c1ccc(Cl)cc1 (stereo not given) | 90.8% (inactive)
20 | COc1cc(CNC(=O)CCCCC[P+](c2ccccc2)(c2ccccc2)c2ccccc2)c(OC)c2c1OCO2 | 41.8% (inactive)

Row | SMILES | growth
21 | CCOC(=O)c1c(C)nc2c(c1N)C(=O)C(=O)N2Cc1ccc(C(F)(F)F)cc1 | 42.8% (inactive)
22 | O=S(=O)(O)c1cc(O)c2c(N=Nc3ccc(Nc4ccccc4)c4c(S(=O)(=O)O)cccc34)cc(S(=O)(=O)O)cc2c1 | 105% (inactive)
23 | O=C(CNCCO)Nc1ccc2ncnc(Nc3ccc(OCc4cccc(F)c4)c(Cl)c3)c2c1 | 104% (inactive)
24 | COc1ccc(NC(=O)c2sc3nc(C)c(C(=O)c4ccc(OC)cc4)cc3c2N)cc1 | 46.1% (inactive)
25 | COc1ccc(/C(=C\c2ccccc2)C(=O)O)cc1OC | 93% (inactive)
26 | COc1ccc(-c2nc(N=Nc3c(O)[nH]c4ccccc34)nc(N3CCOCC3)c2C#N)cc1 | 50.3% (inactive)
27 | COc1ccc(C(=O)c2cc3c(N)c(C(=O)Nc4cccc5ccccc45)sc3nc2C)cc1 | 31.8% (inactive)
28 | COc1cccc(-c2nc3occn3c2-c2ccnc(NCCCNS(=O)(=O)c3cccc(F)c3)n2)c1 | 45.2% (inactive)
29 | COc1cc(NCC(C)(O)CN(CC(C)C)CC(C)C)c2nc(C)ccc2c1 (stereo not given) | 68.3% (inactive)
30 | COc1cc2ncnc(Nc3ccc(C(=O)/C=C/c4ccc(C(F)(F)F)cc4F)cc3)c2cc1OC | 100% (inactive)
31 | CC[C@H](C)[C@@H]1NC(=O)[C@H](Cc2ccc(O)cc2)N(C)C(=O)[C@H](Cc2ccccc2)NC(=O)CN(C)C(=O)[C@@H]2CCCN2C(=O)[C@@H](Cc2ccccc2)N(C)C(=O)[C@H](CC(C)C)NC1=O | -28.8% (active)
32 | Cn1c(COC(=O)N2CCCCC2)nc2c(N3CCOCC3)nc(-c3ccccc3)nc21 | -92.7% (active)
33 | CCC(=O)c1ccc(O)c(OC)c1 | 95.5% (inactive)
34 | C=C(C)[C@@H]1CC[C@]2(C(=O)NCC(=O)OC)CC[C@]3(C)[C@H](CC[C@@H]4[C@@]5(C)Cc6c([nH]c7ccccc67)C(C)(C)[C@@H]5CC[C@]43C)[C@@H]12 | 76.6% (inactive)
35 | C/C(=C(/c1ccccc1)c1ccc(OCC(O)CN2CCOCC2)cc1)c1ccccc1 (stereo not given) | 97% (inactive)
36 | NC(=S)N/N=C(/c1ccccc1)c1ccccc1N | 93.9% (inactive)
37 | Cc1ccc(C2C3CC4CCCCC4N3[C@@]3(C(=O)Nc4cc(Cl)ccc43)C2C(=O)c2nc3ccccc3[nH]2)cc1 (stereo not given in full) | 54.7% (inactive)
38 | c1ccc(Cn2nc3c(c2-c2ccccc2)-c2oncc2CC3)cc1 | 76.2% (inactive)
39 | COc1ccccc1C(C[N+](=O)[O-])c1c(-c2ccccc2)[nH]c2cc(C)ccc12 (stereo not given) | 43.8% (inactive)
40 | C=CCn1c(SCC(=O)Nc2ccc(C(=O)/C=C/c3cc(OC)c(OC)c(OC)c3)cc2)nnc1-c1cc(-c2ccc(S(C)(=O)=O)cc2)nc2ccccc12 | 75.5% (inactive)
